The source of these data is PubChem BioAssay.

Molecules are shown by their SMILES. Active and inactive are the calls of the source.

The target in this test is Dihydroorotate dehydrogenase (quinone), mitochondrial (Plasmodium falciparum (isolate 3D7)) (UniProt Q08210). Briefly: PfDHODH enzyme inhibitors, primary screen, biochemical, C-terminal His tag, absorbance 600 nm (AID 1175).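 Also: recombinant parasite enzyme with a five histidine tag at its C terminus; test concentration not given here.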 The note with it: DCIP absorbance 600 nm, higher = more signal, called active from +8 up or from −8 down.
Sequence of Dihydroorotate dehydrogenase (quinone), mitochondrial (Plasmodium falciparum (isolate 3D7)) (Q08210 whole entry, looked up): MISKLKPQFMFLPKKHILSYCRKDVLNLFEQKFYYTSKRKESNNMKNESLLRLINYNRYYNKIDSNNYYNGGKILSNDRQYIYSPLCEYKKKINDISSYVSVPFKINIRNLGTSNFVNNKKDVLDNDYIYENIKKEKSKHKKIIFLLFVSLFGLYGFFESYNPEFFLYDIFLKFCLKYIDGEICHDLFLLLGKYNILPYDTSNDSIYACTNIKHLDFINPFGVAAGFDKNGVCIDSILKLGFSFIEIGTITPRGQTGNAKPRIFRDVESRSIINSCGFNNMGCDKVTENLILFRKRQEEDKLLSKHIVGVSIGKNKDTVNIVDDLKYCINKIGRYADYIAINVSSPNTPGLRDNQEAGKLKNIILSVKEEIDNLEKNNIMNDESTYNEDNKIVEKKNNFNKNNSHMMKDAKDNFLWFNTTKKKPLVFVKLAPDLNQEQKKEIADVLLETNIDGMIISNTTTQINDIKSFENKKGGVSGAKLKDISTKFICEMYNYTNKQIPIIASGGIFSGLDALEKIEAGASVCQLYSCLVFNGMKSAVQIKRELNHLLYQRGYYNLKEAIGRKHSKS
For `O=C(O)[C@@H]1[C@@H]2C(=O)N(c3ccccc3)C(=O)[C@@H]2C[C@@H]1Sc1ccccc1`, the composite z-score is 1.2 (inactive).

For the molecule `CCOC(=O)C1=CC[C@@H](c2ccccc2F)N(S(=O)(=O)c2ccc(C)cc2)[C@H]1c1ccccc1`, the composite z-score is -0.496 (inactive). In the case of `C=CCN1Cc2ccccc2[C@@H]2OC(c3ccc(OCCCO)cc3)=N[C@]2(CC=C)C1=O` it was -0.0817 (inactive).

`O=C(NCCN1CCOCC1)[C@@H]1c2ccccc2C(=O)N(C2Cc3ccccc3C2)[C@H]1c1ccc(CO)cc1`: the composite z-score is -1.79 (inactive). In the case of `C=CCC(OC(C)=O)[C@@H]1[C@@H](N(Cc2cccc3ccccc23)C(=O)Cc2ccc(OC)cc2)c2cc(OCCCO)ccc2N1C(=O)c1ccc(-c2ccccc2)cc1` (stereo partly specified) it was -0.547 (inactive).

As for `CC(C)[Si](C#CCCCC#N)(O[C@H](c1ccccc1)c1cn(Cc2ccccc2)nn1)C(C)C`, the composite z-score is -0.0054 (inactive).

Turning to `NCCCCCCNC(=O)[C@@H]1C[C@@H]2C(=O)N[C@@H](CCCCN)C(=O)N2[C@@H]1c1ccc(O)cc1`, the composite z-score is -29.1 (active).

With `CCN(CC)c1ccc(N2CC=CC34O[C@@H]5/C=C\CCCOC(=O)C5[C@H]3C(=O)N(C(C)CO)[C@@H]4C2=O)cc1` (stereo partly specified), the composite z-score is -2.25 (inactive). In the case of `CC(C)N1C(=O)C[C@@](C(=O)O)(c2ccc([N+](=O)[O-])cc2)[C@H]1c1ccc(CO)cc1` it was -1.24 (inactive).

Turning to `CN(C)C(=O)[C@@]1(Cc2ccccc2)N=C(c2ccc(OCCCO)cc2)O[C@H]1c1ccccc1`, the composite z-score is -0.177 (inactive). The figure for `Cc1ccc(S[C@]2(C(=O)NC(C)C)CC(=O)N(Cc3cc(C(F)(F)F)cc(C(F)(F)F)c3)[C@@H]2c2ccc(CO)cc2)cc1` is -1.06 (inactive). In the case of `COCC(=C=CC[C@H](O)c1ccc(CO)o1)CCO` it was -2.35 (inactive); in that of `CCCCCN1CC=CC23O[C@@H]4/C=C\CCCOC(=O)C4[C@H]2C(=O)N(C(C)CO)[C@@H]3C1=O` (stereo partly specified), -0.298 (inactive). The figure for `COc1ccc([Si](C)(C)[C@@H]2[C@@H](CCO)O[C@]3(C(=O)N(Cc4cccc(NC(=O)[C@H](C)O)c4)c4ccccc43)[C@H]2C)cc1` is 0.554 (inactive); for `Cc1ccc(S[C@]2(C(=O)NCc3ccccc3)CC(=O)N(C3CCCCC3)[C@@H]2c2ccc(CO)cc2I)cc1` it is -0.11 (inactive). As to `CC(C)c1ccc(NN2C(C(O)c3ccc(F)cc3)C=CC3C(=O)N(c4ccccc4)C(=O)C32)cc1` (stereo unspecified), the composite z-score was 0.319 (inactive).

As for `COC(=O)[C@@]1(Cc2ccccc2)[C@H]2c3cc(C(=O)N4CCCC4)n(CCc4ccccn4)c3C[C@H]2CN1C(=O)c1ccccc1`, the composite z-score was -0.105 (inactive). In the case of `CCCN1C(=O)[C@]2(Cc3ccccc31)N=C(c1ccc(OCCCO)cc1)O[C@@H]2c1ccccc1` it was 1.16 (inactive); in that of `O=C1[C@H]2C=C(I)[C@H](C[C@@H]2OCCOCCO)[C@@]12CO2`, 0.0832 (inactive); in that of `CCCCCCc1nc(Cc2cc(OC)c(OC)c(OC)c2)cc2c1[Si](C(C)C)(C(C)C)OC2`, -2.69 (inactive).

For the molecule `COC(=O)C(CC#Cc1ccc2c(c1)[C@]1(C(=O)N2)[C@H](c2ccc(O)cc2)N2[C@H](c3ccccc3)[C@H](c3ccccc3)OC(=O)[C@H]2[C@@H]1C(=O)NC[C@H](O)c1ccccc1)C(=O)OC`, the composite z-score is -3.93 (inactive). In the case of `COCCOC(=O)N1C(=O)[C@@]2(c3cc(C#CC4=CCCCC4)ccc31)[C@H](c1ccccc1OCCO)N1[C@H](c3ccccc3)[C@H](c3ccccc3)OC(=O)[C@H]1[C@@H]2C(=O)N1CCN(c2ncccn2)CC1` it was -0.184 (inactive); in that of `O[C@@H](Cc1ccccc1)[C@@H](/C=C/C1CC1)N(CC#Cc1ccccc1)Cc1ccccc1Br`, 0.63 (inactive).

As to `COc1cc2c(cc1O)C=[N+](Cc1sc3ccccc3c1Cl)CC2`, the composite z-score was -1.18 (inactive).

In the case of `COc1ccc(C#Cc2ccc3c(c2)[C@]2(C(=O)N3)[C@H](C(=O)O)[C@H]3C(=O)O[C@H](c4ccccc4)[C@H](c4ccccc4)N3[C@@H]2c2ccc(O)cc2)cc1`, the composite z-score was -4.06 (inactive).

With `Cn1cccc1C(O)C1C=CC2C(=O)N(c3ccccc3)C(=O)C2N1Nc1ccccc1` (stereo unspecified), the composite z-score was 0.0729 (inactive). The figure for `Cc1ccc(F)cc1S(=O)(=O)N[C@@H]1CCN(Cc2ccc(Br)cc2)C1` is -0.573 (inactive); for `CC1CC/C=C\[C@H]2OC34C=CCN(Cc5ccccc5)C(=O)[C@H]3N(C(CO)C(C)C)C(=O)[C@@H]4C2C(=O)O1` (stereo partly specified) it is -0.841 (inactive). `CCOC(=O)C1=C[C@@H](C(C)C)N(S(=O)(=O)c2ccc(C)cc2)[C@H]1c1ccc(C(F)(F)F)cc1`: the composite z-score was 0.919 (inactive). In the case of `COCCCNC(=O)[C@@]1(Sc2ccc(C)cc2)CC(=O)N(C2Cc3ccccc3C2)[C@@H]1c1ccc(CO)cc1` it was -0.277 (inactive); in that of `C[N+](C)(C)CCCC[C@@H]1NC(=O)[C@@H]2C[C@H](C(=O)NCCCCCCN)[C@H](c3cccc(OCCO)c3)N2C1=O`, 0.441 (inactive); in that of `C=CCC(OC(C)=O)[C@@H]1[C@@H](N(Cc2ccc(-c3ccccc3)cc2)C(=O)c2ccc(-c3ccccc3)cc2)c2cc(OCCCO)ccc2N1C(=O)c1ccc2ccccc2c1` (stereo partly specified), -0.746 (inactive). Regarding `CC1CC/C=C\[C@H]2OC34C=CCN(C(C)C)C(=O)[C@H]3N(CCO)C(=O)[C@@H]4C2C(=O)O1` (stereo partly specified), the composite z-score is 0.705 (inactive). The figure for `CCCNC(=O)[C@@H]1c2ccccc2C(=O)N(Cc2ccc(OC(F)(F)F)cc2)[C@H]1c1ccc(CO)cc1` is -0.966 (inactive); for `CC(C)NC(=O)[C@@]1(C)c2ccccc2C(=O)N(Cc2ccc(OC(F)(F)F)cc2)[C@H]1c1ccc(CO)cc1` it is -0.852 (inactive); for `COc1ccc(CCNC(=O)[C@@]2(Cc3ccccc3I)c3ccccc3C(=O)N(C3CCCCC3)[C@H]2c2ccc(CO)cc2)cc1` it is -0.145 (inactive).
